From PubChem BioAssay (Tox21) come the findings set out here.

Assay [1] is described as follows: cAMP Responsive Elements (CRE) small molecule antagonists, cell-based qHTS assay: qHTS cell viability counter screen (AID 2060913). Also: nearly all actives have a fitted effect of over 40% in size. The method, boiled down: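 Steps: cells plated and held 18 hrs at 37 C/5% CO2; compounds and NKH477 (0.25 uM final) added; 3 hrs incubation; reporter substrate read; CellTiter-Glo added to measure cytotoxicity by luminescence.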
Assay [2] can be described thus: cAMP Responsive Elements (CRE) small molecule agonists, cell-based qHTS assay: qHTS cell viability counter screen (AID 2060914).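 Also: viability read after 3 h of compound exposure; nearly all actives have a fitted effect of over 50% in size.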 The method, boiled down:
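HEK 293T CRE-bla; DMEM + 10% dialyzed FBS, 25 mM HEPES; 18 h pre-incubation; compound 3 h, 37 °C/5% CO2; CellTiter-Glo added after reporter read; luminescence after 30 min RT.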
On the technique in general: Quantitative high-throughput screening tests each substance at several concentrations.

Results filed as inconclusive are left out. Unmarked numbers belong to inactive results. The source made the active and inactive calls. Calls follow the shape of the dose curve; as a rule, active = well fitted cell-killing curve with a large enough effect in the repeat runs; inconclusive = weak or mixed curves, or effect the other way; inactive = flat fitted curve, though single readings scatter.
% is scaled to controls: 0 for no effect and ±100 for the full control effect.

Consider `CC(=O)CCC(C)C`, for which the Potency entry in assay [1] and in assay [2] was “inactive” each time.
Consider `CN1CCOCC1`, for which the Potency entry in assay [1] and in assay [2] was “inactive” in each case.
For the molecule `O=[N+]([O-])c1cccc(S(=O)(=O)NCCNS(=O)(=O)c2cccc([N+](=O)[O-])c2)c1`, the Potency result in assay [1] and in assay [2] was “inactive” each time.
Consider `CN(C)c1cccc(O)c1`, for which the Potency result in assay [1] and in assay [2] was “inactive” each time.
Take `NC(Cc1ccc(F)cc1)C(=O)O` (centres undefined): in assay [1], the viability change, negative = cytotoxic was 19.3% [at 8.39 µM]. For the same molecule, the activity change, negative = cytotoxicity in assay [2] is 0.316% [at 8.39 µM].
Consider `Nc1c(I)cc(I)c(C(=O)N(CCC(=O)O)c2ccccc2)c1I`, for which the Potency entry in assay [1] and in assay [2] was “inactive” each time.
Consider `C=C(C)CCCC`, for which the Potency entry in assay [1] and in assay [2] was “inactive” each time.
For `CC(=O)Nc1c(I)c(NC(C)=O)c(I)c(C(=O)O)c1I`, the Potency result in assay [1] and in assay [2] was “inactive” throughout.
On to `CCCCCCCCCCCSCC(=O)O`, for which the Potency entry in assay [1] and in assay [2] was “inactive” each time.
For `Nc1ccc(Oc2ccc(N)c(N)c2)cc1`, the Potency result in assay [1] and in assay [2] was “inactive” in each case.
Take `C=C(C)CCO`: the Potency result in assay [1] and in assay [2] was “inactive” each time.
In the case of `CCN(CC)C(=O)c1cccc(C)c1`, the Potency entry in assay [1] and in assay [2] was “inactive” in each case.
`N[C@@H](Cc1cc(I)c(Oc2cc(I)c(O)c(I)c2)c(I)c1)C(=O)O`: the Potency result in assay [1] and in assay [2] was “inactive” in each case.
With `CCCCCCCCCC(=O)OCC`, the Potency result in assay [1] and in assay [2] was “inactive” each time.
For the molecule `CC(C)(N)CO`, the Potency result in assay [1] and in assay [2] was “inactive” each time.
On to `Nc1ccc([N+](=O)[O-])c(N)c1`, for which the Potency entry in assay [1] and in assay [2] was “inactive” in each case.
`O=[N+]([O-])C1(Br)COCOC1`: the Potency entry in assay [1] and in assay [2] was “inactive” each time.
On to `NS(=O)(=O)c1cc2c(cc1C(F)(F)F)NCNS2(=O)=O`, for which the Potency result in assay [1] and in assay [2] was “inactive” in each case.
With `FC(F)(F)C(F)(F)C(F)(F)C(F)(F)C(F)(F)C(F)(F)C(F)(F)C(F)(F)Br`, the Potency result in assay [1] and in assay [2] was “inactive” each time.
Turning to `O=C(NCCc1c[nH]c2ccccc12)c1cccnc1`, the Potency result in assay [1] and in assay [2] was “inactive” in each case.
`CC(C)C[C@@H](N)C(=O)O`: in assay [1], the viability change, negative = cytotoxic was 3.57% [at 18.9 µM]. The activity change, negative = cytotoxicity in assay [2] is -6.51% [at 18.9 µM].
For the molecule `CCCCCC/C(C=O)=C\c1ccccc1`, the Potency entry in assay [1] and in assay [2] was “inactive” throughout.
Turning to `CO`, the Potency result in assay [1] and in assay [2] was “inactive” each time.
For the molecule `CS(=O)(=O)CCNCc1ccc(-c2ccc3ncnc(Nc4ccc(OCc5cccc(F)c5)c(Cl)c4)c3c2)o1`, the Potency result in assay [1] and in assay [2] was “inactive” throughout.
For `COc1ccc(N=[N+]([O-])c2ccc(OC)cc2)cc1`, the Potency entry in assay [1] and in assay [2] was “inactive” in each case.
Take `C1CN(CCOCCN2CCOCC2)CCO1`: the Potency result in assay [1] and in assay [2] was “inactive” in each case.
Regarding `CCCCCOC(=O)c1ccc(O)cc1`, the Potency entry in assay [1] and in assay [2] was “inactive” throughout.
Consider `O=C(O)c1c(Cl)cccc1Cl`, for which the Potency entry in assay [1] and in assay [2] was “inactive” throughout.
With `O=C(CC(=O)C(F)(F)F)c1ccccc1`, the Potency entry in assay [1] and in assay [2] was “inactive” in each case.
Take `CCOC(=O)C1OC1c1ccccc1` (centres undefined): the Potency entry in assay [1] and in assay [2] was “inactive” in each case.
For `OCCc1ccccc1`, the Potency entry in assay [1] and in assay [2] was “inactive” each time.
Turning to `CCN(CC)CCNC(=O)c1cc(Br)c(N)cc1OC`, the Potency entry in assay [1] and in assay [2] was “inactive” each time.
Take `CC(C)N=C=NC(C)C`: the Potency result in assay [1] and in assay [2] was “inactive” in each case.
`CC(=O)[C@H]1CC[C@H]2[C@@H]3C=CC4=CC(=O)CC[C@@]4(C)[C@@H]3CC[C@]12C`: the Potency entry in assay [1] and in assay [2] was “inactive” throughout.
For the molecule `C[C@]12CC[C@@H]3c4ccc(O)cc4CC[C@H]3[C@@H]1CC[C@H]2O`, the Potency entry in assay [1] and in assay [2] was “inactive” throughout.
For the molecule `CCC(CN)=C(c1ccccc1)c1ccccc1`, the Potency result in assay [1] and in assay [2] was “inactive” each time.
`CCC(Cc1ccccc1)(C(=O)c1ccc(N2CCOCC2)cc1)N(C)C` (centres undefined): the Potency result in assay [1] and in assay [2] was “inactive” each time.
In the case of `Nc1cc(Cl)cc(S(=O)(=O)O)c1O`, the Potency entry in assay [1] and in assay [2] was “inactive” each time.
`CC(C)CCC(=O)CCC(C)C`: the Potency result in assay [1] and in assay [2] was “inactive” each time.
Regarding `CC(=O)O[C@@H]1CC2C3CCc4cc(OC(=O)c5ccccc5)ccc4C3CCC2(C)[C@H]1OC(C)=O` (some centres undefined), the Potency result in assay [1] and in assay [2] was “inactive” throughout.
Regarding `CC/C=C\CC/C=C/C(OCC)OCC`, the Potency entry in assay [1] and in assay [2] was “inactive” each time.
Regarding `Nc1ccn([C@H]2CS[C@@H](CO)O2)c(=O)n1`, the Potency entry in assay [1] and in assay [2] was “inactive” in each case.
Consider `CCCN(CCC)S(=O)(=O)c1ccc(C(=O)O)cc1`, for which the Potency result in assay [1] and in assay [2] was “inactive” throughout.
Turning to `CCCCN1C=CN(C)C1`, in assay [1], the viability change, negative = cytotoxic is 7.21% [at 18.9 µM]. For the same molecule, the activity change, negative = cytotoxicity in assay [2] is 2.49% [at 18.9 µM].
For the molecule `CO[C@@]1(NC(=O)C(C(=O)O)c2ccc(O)cc2)C(=O)N2C(C(=O)O)=C(CSc3nnnn3C)CO[C@@H]21` (some centres undefined), the Potency entry in assay [1] and in assay [2] was “inactive” in each case.
Take `O=C(N/N=C/c1ccccc1O)c1ccncc1`: the Potency result in assay [1] and in assay [2] was “inactive” in each case.
With `Oc1ccc2ccccc2c1N=Nc1ccccc1`, the Potency result in assay [1] and in assay [2] was “inactive” in each case.
For the molecule `CCCC(=O)OC`, the Potency result in assay [1] and in assay [2] was “inactive” each time.
With `CCCCCCCCCCCCS`, the Potency result in assay [1] and in assay [2] was “inactive” each time.
As for `COC(=O)c1cc(Cl)c(NC(C)=O)cc1OC`, the Potency result in assay [1] and in assay [2] was “inactive” in each case.
Turning to `Nc1ccc(C(=O)NCC(=O)O)cc1`, the Potency entry in assay [1] and in assay [2] was “inactive” in each case.
On to `CC(C)OC(=O)COc1ccc(Cl)cc1Cl`, for which the Potency entry in assay [1] and in assay [2] was “inactive” in each case.
As for `[K+]`, the Potency entry in assay [1] and in assay [2] was “inactive” in each case.
Consider `COS(=O)(=O)O`, for which the Potency result in assay [1] and in assay [2] was “inactive” each time.
Regarding `COc1cc(C)c(Cc2cnc(N)nc2N)cc1OC`, the Potency result in assay [1] and in assay [2] was “inactive” in each case.
In the case of `C=C(C)C1CCC(C)(O)CC1` (centres undefined), the Potency entry in assay [1] and in assay [2] was “inactive” in each case.
For the molecule `CC1(CO)CN(c2ccccc2)NC1=O` (centres undefined), the Potency entry in assay [1] and in assay [2] was “inactive” each time.
